Ten sequences from the OligoGym collection can be followed below.
Also: reference of the scale not given here.

The target of this experiment is CTSH. As to the kind of experiment: pooled miR-30 sensor sort-seq; sequence = guide strand. Particulars: shRNA.
TTCCTCGTCATAGATTGTGATG: the sensor-assay potency score (higher = more potent) was -1.43.

As for TCGTCATAGATTGTGATGTTGG, the sensor-assay potency score (higher = more potent) was -0.963.

Sequence TTCTCCATACCCAACAGCCAGT came in with a sensor-assay potency score (higher = more potent) of -1.28.

TTAGACATCCATGACTTGAAGT: the sensor-assay potency score (higher = more potent) is -0.899.

Take TTTTATGGCAGGAAGTACTGGA: the sensor-assay potency score (higher = more potent) was 0.401.

As for TTATCTTCCTCCAGTTGCTGGC, the sensor-assay potency score (higher = more potent) was -0.0224.

Sequence TACTGTAGGTCTTACGGTGCTT had a sensor-assay potency score (higher = more potent) of -0.0767.

In turn, TTCAGCAAAGCTCATGTCTGAA yielded a sensor-assay potency score (higher = more potent) of -0.714.

Sequence TTTGGTGGCTGAGCAATTCTGA gave a sensor-assay potency score (higher = more potent) of -0.218.

As to TGCTTAGACATCCATGACTTGA, the sensor-assay potency score (higher = more potent) is -1.27.
